The record followed here is PubChem BioAssay (NCATS).

Inconclusive results are not listed. Where a call stands in place of a potency, no number is given. Active and inactive are the calls of the source. Calls come from the whole dose curve; as a rule, active = well fitted inhibition curve with a large enough effect; inconclusive = small, poorly fitted or top-dose-only effect; inactive = no such curve, though single readings can be large or run the other way.

For this assay, the system named is Zika virus NS2B-NS3 protease (linked construct). Put plainly: Primary screen NINDS Rhodamine qHTS for Zika virus inhibitors (AID 1347160). Note: nearly all actives have a fitted effect of over 55% in size. As to conditions: purified NS2B-NS3 protease, Rhodamine110 substrate fluorescence; series mostly up to 33.1 µM. The method, boiled down: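 Purified NS2B-NS3 protease with the NS2B hydrophilic domain joined by a flexible linker (25 nM) in 10 mM Tris-HCl pH 8.0, 0.01% Tween 20, preincubated 15 min at RT with compound; Rhodamine110 peptide substrate 1.5 µM; fluorescence change over 15 min; 4-parameter Hill fit.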
In general terms: In qHTS, concentration-response curves come from the screen itself.
Turning to `C=C1C(OC(C)=O)CCC2(C)CCC(C(C)(C)O)CC12` (stereo unspecified), the Potency result was “inactive”.
Consider `CC(C)=CCC[C@](C)(O[C@@H]1O[C@H](CO[C@@H]2O[C@@H](CO)[C@H](O)[C@H]2O[C@@H]2OC[C@@H](O)[C@H](O)[C@H]2O)[C@@H](O)[C@H](O)[C@H]1O)[C@H]1CC[C@]2(C)[C@@H]1[C@H](O)CC1[C@@]3(C)CC[C@H](O[C@@H]4O[C@H](CO)[C@@H](O)[C@H](O)[C@H]4O[C@@H]4O[C@H](CO)[C@@H](O)[C@H](O)[C@H]4O)C(C)(C)C3CC[C@]12C` (stereo partly specified), for which the outcome is “inactive [at 10.7 µM]”.
Turning to `CC(=O)NC1C(OC2CCC3(C)C(CCC4(C)C3CC=C3C5CC(C)(C)CCC5(C(=O)O)C(O)CC34C)C2(C)C)OC(CO)C(O)C1O` (stereo unspecified), the Potency entry was “inactive”.
On the same count and under the same terms, for `CC1(C)CC(NC(=O)C(=O)Nc2ccc(Cl)cc2)CC(C)(C)N1` the value was “inactive”.
As to `COc1cn(-c2ccc(-n3cccn3)cc2F)nc(-c2ccnn2-c2ccccc2)c1=O`, the Potency entry is “inactive”.
Regarding `O=C(O)c1cc(O[C@@H]2O[C@H](CO)[C@@H](O)[C@H](O)[C@H]2O)ccc1O`, the Potency result is “inactive”.
Turning to `CCOC(=O)C(CCc1ccccc1)NC(C)C(=O)N1Cc2ccccc2CC1C(=O)O` (stereo unspecified), the Potency result is “inactive”.
Turning to `COc1ccc(C(=O)CC(=O)O)c2c1C=CC(C)(C)O2`, the Potency entry is “inactive”.
The same measure, in the same setting: for `CCCN1CCC[C@@H](c2cccc(S(C)(=O)=O)c2)C1` the value was “inactive”.
`C=CC(C)(CC/C=C(\C)C(=O)OC)OC1OC(COC(=O)CC(C)(O)CC(=O)O)C(O)C(O)C1O` (stereo unspecified): the Potency result was “inactive”.
`COc1ccc(/C=C/C(=O)O[C@@H]2[C@@H](O)[C@@H](O)[C@H](O[C@H]3[C@@H]4C=CO[C@@H](O[C@@H]5O[C@H](CO)[C@@H](O)[C@H](O)[C@H]5O)[C@@H]4[C@@]4(CO)O[C@@H]34)O[C@H]2C)cc1`: the Potency result is “inactive”.
